The text below walks through data of PubChem BioAssay.

Values joined by “and” are separate entries in the source; they are usually repeats but may differ in a detail not shown here. Equal entries are not always repeated. Values without a mark were called inactive. Active and inactive are the calls of the source. Unless noted, no rule for the calls is given here.

Assay [1] in a line: signal quenchers or enhancers, Cy5 substrate/SSB – biochemical, NIH Clinical Collection, E. coli SSB, artefact control for HCV NS3 helicase inhibitor project (AID 743268). The settings on record: Cy5-oligo bound E. coli SSB, fluorescence interference.
Assay [2] concerns Hepatitis C virus NS3 helicase. Description: blockers of NS3h binding to DNA – biochemical, fluorescence polarization, NIH Clinical Collection, primary screen (AID 743270). The settings on record: NS3 helicase binding to Cy5-dT15 DNA, hits give high values, concentration not given here. A general note: Polarisation of emitted light reports the rotation of a fluorescent probe.
Assay [3] deals with Single-stranded DNA-binding protein (Escherichia coli (strain K12)) (UniProt P0AGE0). The experiment in a line: SSB-ssDNA binding inhibitors – biochemical, fluorescence polarization, NIH Clinical Collection, counter-screen for HCV NS3 helicase inhibitor project (AID 743271; in the data active = inhibition above about 28%). Conditions: E. coli SSB-DNA binding, hits give high values, concentration not given here.
Assay [4] is described as follows: compounds distorting NS3 helicase fluorescence signal – biochemical, NIH Clinical Collection, artefact control for HCV NS3 helicase inhibitor project (AID 743272).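 Also: HCV NS3 helicase with a Cy5 labelled single stranded DNA probe.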 Conditions: fluorescence interference counterscreen, HCV NS3 helicase assay; hits give low values. Background: The purpose of a counterscreen is to sort out artefacts and off-target activity.
For assay [5], the system named is Neuropilin-2 / VEGF-C interaction (human). The experiment in a line: small molecules blocking Neuropilin-2/VEGF-C interaction – biochemical, microplate binding format, z-score (AID 743281). Conditions: microplate NRP2/VEGF-C binding assay; hits give low values.
A short description of assay [6]: modulation of C. elegans fzo-1 (AID 1259413).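 Also: fzo-1 mutant C. elegans worms in liquid wells.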 Conditions: C. elegans fzo-1 modulator screen, mean read-out; hits give high values.
The test system of another assay is F380Y. The experiment in a line: BK channel mutant inhibitors and activators – cell-based, U2OS BacMam, thallium flux, beta subunits, selectivity assay, profiling panel (AID 1259406;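 active = thallium flux through the channel raised or lowered by more than 3 SD from vehicle-only wells, actives on both sides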;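 also: initial slope of Thallos dye fluorescence rise after thallium is added; log ratio against the mean of 0.3% DMSO vehicle wells on the same plate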). The settings on record: U2OS BacMam BK variants, at 30 µM.
Another assay relates to F380Y/beta1. Described as above. The settings on record: U2OS BacMam BK variants, at 30 µM.
The test system of a further assay is F380Y/beta2Delta. The assay is described as above. The settings on record: U2OS BacMam BK variants, at 30 µM.
The next assay relates to F380Y/beta4. The description is as above. Conditions: U2OS BacMam BK variants, at 30 µM.
Assay [7] concerns the target Calcium-activated potassium channel subunit alpha-1 (Homo sapiens) + Leucine-rich repeat-containing protein 26 (Homo sapiens) (UniProt Q12791+Q2I0M4). Described as above. The settings on record: U2OS BacMam BK variants, F380Y/Slo1WT/gamma1, at 30 µM.
The test system of a further assay is R275C. Described as above. Conditions: U2OS BacMam BK variants, at 30 µM.
A further assay has as its system R275C/beta1. Described as above. Conditions: U2OS BacMam BK variants, at 30 µM.
The test system of another assay is R275C/beta2Delta. The assay is described as above. Conditions: U2OS BacMam BK variants, at 30 µM.
The next assay deals with R275C/beta4. Described as above. The settings on record: U2OS BacMam BK variants, at 30 µM.
A further assay relates to R275C/Slo1WT/beta2. The assay is described as above. Conditions: U2OS BacMam BK variants, at 30 µM.
The nature of assay [8]: compounds altering circadian rhythm period length – cell-based, LOPAC library, luminescence reporter (AID 2774).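 Also: values are relative to mean of DMSO wells on each plate.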 The settings on record: circadian reporter cells, at 7 µM, actives lie on both sides.
Assay [9] concerns Hepatitis C virus NS3 helicase. The experiment in a line: blockers of NS3h binding to ssDNA – biochemical, fluorescence polarization, LOPAC1280 library, primary screen (AID 687035; in the data active = inhibition above about 37%). Conditions: Purified HCV NS3 helicase, Cy5-dT15 ssDNA binding fluorescence polarization; hits give high values; concentration not given here.
Assay [10] in a line: compounds altering Cy5-DNA-NS3h complex signal – biochemical, LOPAC1280, artefact control for HCV NS3 helicase inhibitor project (AID 687037). Conditions: Cy5-DNA-NS3h complex fluorescence interference counterscreen.
Assay [11] can be described thus: blockers of cellular phospholipid synthesis – cell-based, LOPAC library, screen 4, primary screen (AID 1347384). Conditions: animal cells, phospholipid biosynthesis inhibition screen; at 10 µM.

Sequence of Calcium-activated potassium channel subunit alpha-1 (Homo sapiens) + Leucine-rich repeat-containing protein 26 (Homo sapiens) (Q2I0M4 whole entry, looked up, one chain of several): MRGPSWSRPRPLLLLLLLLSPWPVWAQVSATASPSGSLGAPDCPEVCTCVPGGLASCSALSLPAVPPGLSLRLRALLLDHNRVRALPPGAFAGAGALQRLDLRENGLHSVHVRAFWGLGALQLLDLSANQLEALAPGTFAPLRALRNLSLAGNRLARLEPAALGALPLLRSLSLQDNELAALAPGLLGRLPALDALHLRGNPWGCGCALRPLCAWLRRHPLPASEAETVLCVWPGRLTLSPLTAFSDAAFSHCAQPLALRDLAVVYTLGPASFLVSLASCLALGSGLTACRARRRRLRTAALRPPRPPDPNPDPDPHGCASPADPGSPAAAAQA

In the case of `COc1cc2c(cc1OC)[C@@]13CCN4CC5=CCO[C@H]6CC(=O)N2[C@H]1[C@H]6[C@H]5C[C@H]43`, the fluorescence ratio was 0.94 in assay [1] and 0.89 in [4]. Moreover, the inhibition is -2.84% in [2] and 2.76% in assay [3]. Also, the z-score in assay [5] was -0.249. Further, in [6], the mean signal is 265. Also, the log fold change Tl+ flux with F380Y is 0.0307; in the assay on F380Y/beta1 it was -0.0206; in the assay with F380Y/beta2Delta, -0.0179; with F380Y/beta4 it was 0.0166; in assay [7] it was -0.0482; in the assay with R275C it was -0.0395. The log fold change Tl+ flux was 0.0112 in the assay with R275C/beta1, -0.0452 with R275C/beta2Delta, -0.00487 in the assay with R275C/beta4 and -0.0314 in the assay with R275C/Slo1WT/beta2.
Take `NC(=O)CS(=O)C(c1ccccc1)c1ccccc1` (stereo not given): the fluorescence ratio in [1] is 1; in assay [4], 0.98. For the same compound, the inhibition is 0.4% in assay [2] and -3.18% in assay [3]. In addition, in assay [5], the z-score was 0.787. Moreover, the mean signal in assay [6] is 263. Further, the log fold change Tl+ flux in the assay on F380Y was -0.0264; with F380Y/beta1, 0.0487; with F380Y/beta2Delta it was 0.0296; in the assay on F380Y/beta4, 0.00509; in assay [7] it was -0.00311; with R275C it was -0.0429. Moreover, the log fold change Tl+ flux is 0.0162 in the assay with R275C/beta1, 0.0129 in the assay on R275C/beta2Delta, 0.0208 in the assay with R275C/beta4 and 0.0297 in the assay with R275C/Slo1WT/beta2.
Turning to `Cc1nccc2c1[nH]c1ccccc12`, the period change in assay [8] is 0.11 h. The inhibition in assay [9] was -1%. Moreover, in assay [10], the fluorescence ratio (interference) is 1. The compound was classed as inactive in [11].
As to `O=C1CC[C@@]2(O)[C@H]3Cc4ccc(O)c5c4[C@@]2(CCN3CC2CC2)[C@H]1O5`, the log fold change Tl+ flux is 0.00675 in the assay with F380Y; -0.0461 in the assay on F380Y/beta1; 0.00968 in the assay with F380Y/beta2Delta; -0.0353 in the assay with F380Y/beta4; -0.0199 in assay [7]; -0.0442 in the assay with R275C. Besides, the log fold change Tl+ flux in the assay with R275C/beta1 is 0.0294; in the assay with R275C/beta2Delta it was -0.0407; with R275C/beta4, -0.0587; in the assay with R275C/Slo1WT/beta2, 0.0463.
`FC(F)(F)c1cccc(N2CCNCC2)c1`: the fluorescence ratio is 1.01 in assay [1] and 0.93 in assay [4]. For the same compound, the inhibition in assay [2] is -2.77%; in assay [3], -3.95%. In assay [5], the z-score was -0.497. Further, in assay [6], the mean signal is 282. The log fold change Tl+ flux in the assay with F380Y is -0.0132; in the assay on F380Y/beta2Delta it was 0.0279; in assay [7], -0.00699; in the assay with R275C it was 0.0139; in the assay with R275C/beta1 it was 0.0717; in the assay on R275C/beta2Delta, 0.00655.
Turning to `O=c1c2ccccc2[se]n1-c1ccccc1`, the period change in assay [8] was -0.02 h. Moreover, the inhibition in assay [9] is -2%; in assay [2] it was 99.3% (active); in assay [3] it was -0.39%. Moreover, the fluorescence ratio (interference) in assay [10] was 1. Further, the figures for the fluorescence ratio in assay [1] and in [4] were 1 and 1.05, respectively. In [5], the z-score was 0.167. Further, the mean signal in assay [6] is 217.
`OC1CCCCC1N1CCC(c2ccccc2)CC1` (stereo not given): the period change in assay [8] is 0.065 h. In assay [9], the inhibition is -4%. Besides, the fluorescence ratio (interference) in [10] was 1. The call in assay [11] was inactive.
As to `CC[C@@H]1C(=O)OC[C@@H]1Cc1cncn1C`, in assay [8], the period change is -0.045 h and -0.055 h. In assay [9], the inhibition was -2% and 1%. The fluorescence ratio (interference) in [10] was 1.
In the case of `CN1C2CCC1CC(OC(c1ccccc1)c1ccccc1N)C2` (stereo not given), in assay [8], the period change was 0.055 h. Besides, the inhibition in assay [9] was -3%. The fluorescence ratio (interference) in assay [10] is 1. For the same compound, the compound was called inactive in assay [11].
The matching figures for `NC(N)=NOCC[C@H](N)C(=O)O`: -0.04 h, 2%, 1 and “inactive”.
Turning to `O=C(O)CC[N+](=O)[O-]`, the period change in assay [8] is -0.005 h. The inhibition in assay [9] was -3%. Besides, the fluorescence ratio (interference) in assay [10] is 1. In assay [11], the compound was classed as inactive.
Taken in the same sequence, the figures for `NCCc1c[nH]c2ccccc12` were 0.085 h, 0%, 1 and “inactive”.

For orientation: inhibition means the drop in the measured response relative to a control, in per cent.
